# Laboratory results taken from article PMC7819943, “Rice protein-binding microarrays: a tool to detect cis-acting elements near promoter regions in rice”.
# The full ranking holds about 68,000 sequences; the median of “fluorescence intensity (a.u.)” is about 9,100, and the highest 2% start at about 16,000. The sample as a whole holds a higher share of the highest values than the screen did.
# Target: OsWRKY34 (Oryza sativa, UniProt Q0JBA9 1-250)
# Assay: protein-binding microarray (RPBM); PBS, 2% BSA, 51.3 ng/ul salmon testes DNA, 50 uM zinc acetate, 200 nM TF, 25 C, 1 h; high values mean tight binding
# Details: protein: recombinant; tags: N-terminal polyhistidine and DsRed monomer fusion (pET32a); label: CyDye5-dUTP incorporated in the synthesized complementary strand; 3' TTTTT single-stranded linker to array surface; dsDNA, one strand shown
# Outline: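 Transcription factors were made in E. coli BL21-CodonPlus as N-terminal fusions to a polyhistidine tag and DsRed, then purified on Ni–NTA. After primer extension with Cy5-dUTP and blocking with 2% BSA, a custom Agilent array was exposed for 1 h at 25 °C to 200 nM protein in PBS, 2% BSA, salmon testes DNA and 50 µM zinc acetate. Washed arrays were scanned on an Axon 4000B, and the binding signal is per-feature fluorescence intensity in arbitrary units.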
# Sequence of OsWRKY34 (Q0JBA9 entry or part of it): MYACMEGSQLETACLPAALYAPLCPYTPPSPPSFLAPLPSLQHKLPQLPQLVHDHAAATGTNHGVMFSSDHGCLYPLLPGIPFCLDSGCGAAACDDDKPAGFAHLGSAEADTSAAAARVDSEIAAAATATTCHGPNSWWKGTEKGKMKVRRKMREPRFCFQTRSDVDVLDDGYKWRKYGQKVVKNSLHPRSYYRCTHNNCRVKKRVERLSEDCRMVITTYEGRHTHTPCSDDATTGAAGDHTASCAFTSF
row,Sequence,binding signal
1,TCCCTCCGTTTTTTAATAGATGATGCCGTTGACTTTTTCTCGGAGTCACCTAGTGCAG,19300 fluorescence intensity (a.u.)
2,TCCTCTCTGTCTTCTGTCTTCTCTTCTTCTTCCTCACCAACGGAGTCACCTAGTGCAG,11600 fluorescence intensity (a.u.)
3,TAGGCTATCTTTTGAAGGGAGGGGTTTTTTCATCACCTATCGGAGTCACCTAGTGCAG,17000 fluorescence intensity (a.u.)
4,GCGCTACTTCGCTCGACCACCCGCCCGCCTTCCACTGCCACGGAGTCACCTAGTGCAG,8550 fluorescence intensity (a.u.)
5,AGGTGGAGGCGCCGGTGTGGGTGGTGGAGCGGGAGGAGGTCGGAGTCACCTAGTGCAG,8610 fluorescence intensity (a.u.)
6,AGGTACGCACGCGCGGTGGAGGAGGAGGAGGAGGAGGAGGCGGAGTCACCTAGTGCAG,10900 fluorescence intensity (a.u.)
7,CAACGGCGAATCAACGCCCGAACCGACTCTTTTATCTTTTCGGAGTCACCTAGTGCAG,9920 fluorescence intensity (a.u.)
8,ACTGTAGCCCATTTTTGATATGGCCAAGGCCCACATAGCACGGAGTCACCTAGTGCAG,8260 fluorescence intensity (a.u.)
9,CGAAATGGGAGGCGGGGTTTAGGGTTTCCGGCGGGGAGGGCGGAGTCACCTAGTGCAG,25200 fluorescence intensity (a.u.)
10,ATTGTTTTTTTTCTTTCTTTTTGCAAATCTCGCTTCGCTTCGGAGTCACCTAGTGCAG,8540 fluorescence intensity (a.u.)
11,CTCCATCCGTTTTAAAATGTTTGACACCGTTGACTTTTTACGGAGTCACCTAGTGCAG,27300 fluorescence intensity (a.u.)
12,CTCATCATCCCGTCCAAAATCAGCTGCCCGCGCCGACGACCGGAGTCACCTAGTGCAG,8700 fluorescence intensity (a.u.)
13,TTGCGTTTTGGGTGGTGAATTTTGATTTTGATTCTTTTTTCGGAGTCACCTAGTGCAG,12700 fluorescence intensity (a.u.)
14,CTAGGGTTAGGGGTTTGGGTGGGGAAATTTTCACGAGGGACGGAGTCACCTAGTGCAG,14600 fluorescence intensity (a.u.)
15,ACTAACGAAATTACTACTTCGTAGGGGTAGGGGTGGCGTGCGGAGTCACCTAGTGCAG,9370 fluorescence intensity (a.u.)
16,CGACGGGCGGGTGTGGGGATTCGCGGCCTTGAGGGTTCGTCGGAGTCACCTAGTGCAG,9660 fluorescence intensity (a.u.)
17,CCTCCGTTTCTATATATTTAATATTGTTGACTTTTTAGCACGGAGTCACCTAGTGCAG,12000 fluorescence intensity (a.u.)
18,TCTCCGTTGTAATATGTTCTTTGTCCTCGATGTGTTTCCGCGGAGTCACCTAGTGCAG,11400 fluorescence intensity (a.u.)
19,GGGGTGGTGGTGGTGGCGGCGGCAGTGTTGTTGGTCGCCGCGGAGTCACCTAGTGCAG,13500 fluorescence intensity (a.u.)
20,GTCCAAGTTTGCCTTTCTCACTGGGGAGCGGGTGGGCTGTCGGAGTCACCTAGTGCAG,21000 fluorescence intensity (a.u.)
21,TTGAAACTAAACAAGGCATTTAGCTCAAACCCTCATTGACCGGAGTCACCTAGTGCAG,8470 fluorescence intensity (a.u.)

row,Sequence,binding signal
1,GCGGCGCGGTGCGCTCGGGTGGGGCCGGTCGACGTCTGCACGGAGTCACCTAGTGCAG,8120 fluorescence intensity (a.u.)
2,GCTATCGCCGGTTTCGTCATCAATAATCTTCTCTGCCTCTCGGAGTCACCTAGTGCAG,8820 fluorescence intensity (a.u.)
3,ACACATATTTATTTTCTCCACTACCACAGAAGGAACTTTTCGGAGTCACCTAGTGCAG,9140 fluorescence intensity (a.u.)
4,TTATGCCAGCCATTTCACTTTTTCCCACGTTTTGTCATTTCGGAGTCACCTAGTGCAG,18900 fluorescence intensity (a.u.)
5,GTTTCCATTTATCTGTTCGCAGTCAGTTCCAAGAAGTACCCGGAGTCACCTAGTGCAG,8340 fluorescence intensity (a.u.)
6,CTGCTGCGAGGGTGGGTGTTGCTTGTACCGGGCGGGGATGCGGAGTCACCTAGTGCAG,20300 fluorescence intensity (a.u.)
7,TGGTCGGGTGTTTTTGTGATTGATGGTTTTGGTAGACGGGCGGAGTCACCTAGTGCAG,11200 fluorescence intensity (a.u.)
8,GCTCCGCCTGCCAGATCCATATGAGCCACCTGCGCCGCTACGGAGTCACCTAGTGCAG,8720 fluorescence intensity (a.u.)
9,GTGTGTAGTGGTGTTTGTGCGCGGCCTCTAATATCATGTACGGAGTCACCTAGTGCAG,11600 fluorescence intensity (a.u.)
10,TGTTGGTGGTGAGGTGTGAGGTGAGGTGGGGTGGTGTGGCCGGAGTCACCTAGTGCAG,10100 fluorescence intensity (a.u.)
11,TGGTCTTGCTGGTTGCTGCGTATTTGGCTGTATTGGTTATCGGAGTCACCTAGTGCAG,8380 fluorescence intensity (a.u.)
12,TCTTTGTTTCCCGCGTTTTGTTGGGGATTCGATTTTCGGGCGGAGTCACCTAGTGCAG,11100 fluorescence intensity (a.u.)
13,TCCATCCCATTCCCGCCATCTCTGCATCTTCTTCTTCTTCCGGAGTCACCTAGTGCAG,9910 fluorescence intensity (a.u.)
14,GATTTGGTGGGTTATAATTTTATAGTAAGAGGGGATTTTACGGAGTCACCTAGTGCAG,16100 fluorescence intensity (a.u.)
15,TCGGTCGGGTCGGGTCGGGTCGCGTCGCGTGGGCTGCATGCGGAGTCACCTAGTGCAG,12200 fluorescence intensity (a.u.)
16,AAAGTTGGGGTCAGGTGGTTTTGGTTCTGTGTTCAAGGGACGGAGTCACCTAGTGCAG,11500 fluorescence intensity (a.u.)
17,TATTGTGTACTACATCTTTTATTATTTCTTTCAAATTTCACGGAGTCACCTAGTGCAG,10500 fluorescence intensity (a.u.)
18,GCTTCGGCTCGGGGTGGGTTGGGTTGGGTTGGGTTCGATGCGGAGTCACCTAGTGCAG,32400 fluorescence intensity (a.u.)
19,TGGGGATGGAGCTTGCCTGGGTGGTGGTGAGGGCGCAGTTCGGAGTCACCTAGTGCAG,8680 fluorescence intensity (a.u.)
20,GGGAAATTGGGTAATTAATTAATTATGTGAAAGGGGTGGGCGGAGTCACCTAGTGCAG,12800 fluorescence intensity (a.u.)
21,AACGGTCAAACATGTGCTAAAAAGTCAACGGTGTCAAATACGGAGTCACCTAGTGCAG,18600 fluorescence intensity (a.u.)
